# Compounds with a hit are over-represented: about 19% of the library has one in this group of screens.
# IL-1B inflam inh: inhibitors of inflammasome signaling (IL-1 beta secretion) | 4.7% of 360,000 active | activity change, % at 57.5 µM | THP-1 LPS/ATP IL-1B secretion, AlphaLISA, 16 h; active compounds read low; in the data active = activity change below about -50%; inconclusive = mostly about -30% to -49%
#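 Secreted IL-1B measured by AlphaLISA bead assay after 16 h compound exposure of THP-1 cells; compounds (final up to 57.5 uM) added 1 h before LPS (250 ng/mL) and ATP (1.25 mM) stimulation; lower signal means less secretion.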
# DT40 TDP1 CPT: DT40-hTDP1 cell growth loss with CPT | chicken DT40 Tdp1-/-;hTDP1 cells + 20 nM CPT, ATP luminescence, 48 h | Potency, µM (doses to about 46.2 µM), most hits filed as inhibitors | 12% of 420,000 active; note: nearly all actives have a fitted effect of over 55% in size
#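 Cell growth measured by CellTiter-Glo luminescence after a minimum 48 h, 37 C compound exposure with 20 nM CPT in Tdp1-knockout DT40 cells stably expressing hTDP1, seeded 400/well; qHTS titration format.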
# SW480 rereplic: inducers of DNA re-replication in SW480 colon cancer cells. SW480 DNA re-replication, Hoechst DNA content imaging, 48 h. Potency, µM (top dose mostly 46.1 µM), hits mostly activators. 1.8% of 340,000 active. AID 624297; note: nearly all actives have a fitted effect of over 55% in size
#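 250 cells/well; 23 nL cpd via pin tool; 48 hr, 37 C, 5% CO2; Hoechst 40 min; imager read of total nuclear intensity, ex 405/em 500-530 nm.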
# MCF10A rerep: inducers of DNA re-replication in MCF 10A breast cells. MCF 10A DNA re-replication, Hoechst nuclear intensity, 48 h. Potency, µM (highest dose often 46.1 µM), usual class: activators. 2.9% of 350,000 active; note: nearly all actives have a fitted effect of over 50% in size
# BCR signal inh: inhibitors of chronic active B-cell receptor signaling; ABC-DLBCL IkBa-CBG/CBR reporter, luminescence ratio, 4 h; Potency, µM (highest dose often 46.1 µM), usual class: inhibitors; 0.05% of 340,000 active; AID 493014; active = well fitted inhibition curve with a large enough effect in the signal ratio, with a control signal flat, not every such curve was filed as active; inconclusive = small, poorly fitted or top-dose-only effect, or effect the other way, or a change in a side signal; the % refers to the signal ratio
#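 Compounds up to 46 uM were incubated four hours with TMD8 cells whose green CBG68 luciferase is fused to IkappaBalpha; red CBR luminescence normalised the signal, and concentration-effect curves were fitted to fusion, red and ratio data.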
# TDP1 cell noCPT: qHTS for Inhibitors of human tyrosyl-DNA phosphodiesterase 1 (TDP1): qHTS in cells in absence of CPT; DT40 Tdp1-/- hTDP1 cells, no CPT, ATP luminescence, 48 h; Potency, µM (highest dose often 46.2 µM), usual class: inhibitors; 15% of 420,000 active; note: nearly all actives have a fitted effect of over 55% in size
#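 Luminescent ATP content (CellTiter-Glo) served as the growth readout. Knockout chicken DT40 cells expressing human TDP1 were exposed to compounds without camptothecin for a minimum 48 hr at 37 °C.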
# Numbers stand for hits; . = inactive; ? = inconclusive; / = not tested or not shown; ! = a repeat was not active; [ ] = dose if it differs, or a comment. Unless noted, calls come from the whole dose curve; as a rule, active = well fitted curve in the direction sought with a large enough effect; inconclusive = small, poorly fitted or top-dose-only effect, or another doubt; inactive = no such curve, though single readings can be large; an effect the other way counts as inactive or inconclusive.
SMILES,IL-1B inflam inh,DT40 TDP1 CPT,SW480 rereplic,MCF10A rerep,BCR signal inh,TDP1 cell noCPT
COc1ccc(S(=O)(=O)N(C)CC(=O)Nc2ccc(C)cc2)cc1OC,.,23µM,.,.[9.22 µM],.,?
N#CCCn1c(=O)c(-c2ccc(F)cc2)nc2cnc(N3CCOCC3)nc21,/,.,/,/,/,.
Cc1nc(-c2ccc(F)cc2)sc1CCNC(=O)c1ccc(C(C)(C)C)cc1,/,15µM,/,/,/,16µM
COc1cc(C(=O)N2CCN(c3ccc([N+](=O)[O-])cc3)CC2)ccc1OCc1c(C)noc1C,.,?,.,.,.,16µM
O=C(c1ccccc1Br)N1CCn2c1nc1ccccc12,.,.,.,3.66µM,.,.
O=C(Cc1ccc(Nc2nc(=S)[nH]c3ccccc23)cc1)NC1CCCCC1,/,/,/,/,.,/
CC1CCCN(CCCNC(=O)C2CCCN(c3ncnc4c3nc3n4CCCCC3)C2)C1 (configuration not stated),.,.,.,.,.,.
CCc1ccc(C(=O)COC(=O)c2ccc(Cl)nc2)cc1,.,.,.,.,.,.
CCCN1CCN(CC2=C(C(=O)OCC)C(c3ccc(Cl)cc3)NC(=O)N2)CC1 (configuration not stated),/,25.9µM,/,/,/,25.9µM
Cc1nn(Cc2ccccc2Cl)c(Cl)c1/C=C/C(=O)OCC(=O)NC(N)=O,.,?,.,.,.,2.31µM
COc1cc2nc(C3CCC3)nc(N3CCN(c4ccccc4OC)CC3)c2cc1OC,.,16µM,?,?,?,16µM
O=C1NC2(CCCCCC2)C(=O)N1Cc1ccccc1Cl,.,.,.,.,.,.
CC(=O)c1ccc(OC(=O)c2nc(-c3ccccc3)oc2C)cc1,.,.,.,.,?,.
COc1ccc(Cl)cc1S(=O)(=O)Nc1ccc2[nH]c(=O)[nH]c2c1,/,20.6µM,/,/,/,16.4µM
Cc1cc([N+](=O)[O-])cc(/C=N\NC(=O)C2COc3ccccc3O2)c1O (configuration not stated),.,16µM,?,.,.,13µM
Cc1cccc(N=CC=C2OC(C)(C)C(C)(C)O2)c1,.,.,20.6µM,?,.,.
COc1cc(OC)c2c(c1)OC(c1ccc(OC)c(OC)c1)C(O)C2=O (configuration not stated),.,?,.,.,?,?
CC1=C(C(=O)OC(C)C)C(c2cccc(F)c2)n2ncnc2N1 (configuration not stated),.,15µM,.,.,.,16µM
COCc1c(C(=O)N/N=C(/C)c2ccc(OCc3ccccc3)cc2)nnn1-c1nonc1N,?,.,.,.,?,.
Cc1ccc(CNC(=O)C(C)C2Sc3ccccc3NC2=O)cc1 (configuration not stated),.,.,.,.,.,.
COCCCNC(=O)c1c(N)n(-c2ccc(S(N)(=O)=O)cc2)c2nc3ccccc3nc12,.,.,9.2µM,7.3µM,.,.
CC(=O)c1cn(CC(=O)Nc2cccc(C)c2C)c2ccccc12,.,?,.,.,.,26µM
c1ccc(C[n+]2c(-c3ccccc3)csc2Nc2ccccc2)cc1,.,10.3µM,.,.,?,?
COc1ccc2c(C=Nc3c(C)n(C)n(-c4ccccc4)c3=O)c(O)n(Cc3ccco3)c(=O)c2c1,.,18µM,.,18µM!,.,?
CCOC(=O)c1ccc(NC(=O)NC2=NCCS2)cc1,.,.,/,/,/,?
SMILES,IL-1B inflam inh,DT40 TDP1 CPT,SW480 rereplic,MCF10A rerep,BCR signal inh,TDP1 cell noCPT
COc1cc(-c2cc(C)c3cccc(OC)c3n2)cc2c1OCCN(C(=O)Cn1nc(C)cc1C)C2,/,.[9.04 µM],/,/,/,.
Fc1ccc(NC(=S)N/N=C/c2cccc(Br)c2)c(F)c1,.,6.5µM,.,.,?,4.1µM
COCC(C)N=C1NN=C(c2c[nH]c3ccccc23)CS1 (configuration not stated),-80,.,.,.,.,.
COc1ccccc1/C=C/c1nc2ccccc2c(=O)o1,.,.,.,.,/,.
O=C(NCCN1CCCCC1)Nc1cccc(C(F)(F)F)c1,.,.,.,.,?,.
C=CC[C@H](CC(=O)N(CCO)Cc1ccccc1)C(=O)N[C@@H](C)COC(=O)[C@H](CC=C)CC(=O)OC(C)(C)C,.,?,.,.,.,?
CC(C)c1ccc(NC(=O)CCn2c(=O)c3cccn3c3ccccc32)cc1,/,20.6µM,/,/,/,14.6µM

# Bioassay records: PubChem, National Center for Advancing Translational Sciences (NCATS)
